# In the supplement of paper PMC3334620:
# Over roughly 33,000 sequences, “E-score (-0.5 to 0.5)” has its median near -0.053; the highest 2% begin near 0.37. The full list was thinned out, with the highest values kept by preference.
# Target: Hap1 (UniProt P0CE41)
# Test: PBM E-score (8-mer binding enrichment) (E-score (-0.5 to 0.5)); higher = stronger / more preferred TF binding
# Settings: protein concentration: 200 nM; construct: GST-DNA-binding domain
# In short: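 GST-tagged yeast TFs (full-length or DNA-binding domain) were made by PURExpress in vitro transcription/translation and applied at about 100-200 nM to universal all-10-mer Agilent arrays. The arrays were made double-stranded by primer extension, on fresh or once-stripped slides. Bound protein was detected with fluorescent anti-GST, and scans were normalised with masliner. Each ungapped eight-base word, pooled with its reverse complement, received an E-score (modified Wilcoxon-Mann-Whitney statistic) from the Universal PBM Analysis Suite.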
# UniProt P0CE41, sequence (P0CE41 whole entry): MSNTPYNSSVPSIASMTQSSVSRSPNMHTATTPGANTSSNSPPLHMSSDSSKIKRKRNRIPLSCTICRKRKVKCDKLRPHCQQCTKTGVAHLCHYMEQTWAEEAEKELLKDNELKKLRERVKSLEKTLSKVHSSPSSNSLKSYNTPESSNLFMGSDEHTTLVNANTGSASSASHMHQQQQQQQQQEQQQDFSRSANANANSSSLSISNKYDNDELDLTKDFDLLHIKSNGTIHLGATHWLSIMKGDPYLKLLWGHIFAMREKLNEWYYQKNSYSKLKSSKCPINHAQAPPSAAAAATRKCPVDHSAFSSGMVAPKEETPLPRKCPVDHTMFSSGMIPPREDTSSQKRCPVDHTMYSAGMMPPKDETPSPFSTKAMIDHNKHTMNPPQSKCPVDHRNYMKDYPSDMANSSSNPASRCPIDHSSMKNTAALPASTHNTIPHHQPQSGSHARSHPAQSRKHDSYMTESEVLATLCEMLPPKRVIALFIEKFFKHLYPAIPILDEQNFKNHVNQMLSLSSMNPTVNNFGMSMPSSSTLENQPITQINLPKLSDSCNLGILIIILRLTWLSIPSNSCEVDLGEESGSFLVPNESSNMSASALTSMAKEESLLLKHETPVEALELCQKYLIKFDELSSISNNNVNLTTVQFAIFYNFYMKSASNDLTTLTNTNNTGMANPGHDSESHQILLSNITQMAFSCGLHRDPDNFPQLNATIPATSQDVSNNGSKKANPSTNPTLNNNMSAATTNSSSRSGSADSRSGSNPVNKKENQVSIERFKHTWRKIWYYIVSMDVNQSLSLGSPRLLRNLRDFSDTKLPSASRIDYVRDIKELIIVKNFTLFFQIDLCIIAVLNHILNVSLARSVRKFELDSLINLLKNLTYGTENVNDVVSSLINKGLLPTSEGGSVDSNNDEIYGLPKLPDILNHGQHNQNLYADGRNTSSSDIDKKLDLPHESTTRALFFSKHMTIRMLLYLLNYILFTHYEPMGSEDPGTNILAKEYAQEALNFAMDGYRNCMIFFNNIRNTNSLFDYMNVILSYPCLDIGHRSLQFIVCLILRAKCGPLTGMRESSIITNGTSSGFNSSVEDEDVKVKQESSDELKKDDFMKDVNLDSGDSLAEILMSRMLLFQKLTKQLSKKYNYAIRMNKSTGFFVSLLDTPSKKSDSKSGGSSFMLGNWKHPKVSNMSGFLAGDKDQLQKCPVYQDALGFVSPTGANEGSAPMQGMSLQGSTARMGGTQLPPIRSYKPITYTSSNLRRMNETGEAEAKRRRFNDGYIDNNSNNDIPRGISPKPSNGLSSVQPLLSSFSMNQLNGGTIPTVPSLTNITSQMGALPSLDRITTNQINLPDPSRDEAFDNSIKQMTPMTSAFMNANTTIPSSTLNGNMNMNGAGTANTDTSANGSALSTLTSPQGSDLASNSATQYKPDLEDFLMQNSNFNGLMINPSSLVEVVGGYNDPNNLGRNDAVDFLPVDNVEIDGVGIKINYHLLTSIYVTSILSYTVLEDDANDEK
row,Sequence,PBM E-score
1,ACTAGGCG,-0.0773
2,ACTGTCAG,-0.224
3,CTCGGAAA,0.346
4,GTTTCGGA,0.389
5,ATTTAATC,0.153
6,TAGACACA,-0.156
7,CTACGGAA,0.17
8,AGATCGGC,0.267
9,CAACGGAA,0.285
10,AGCGCGGA,0.223
11,CGCCCGAA,0.294
12,CGGGCCGA,0.379
13,CAGGGGAG,-0.137
14,AGTTTTTA,-0.141
15,AGATTACA,0.0437
16,AAAGCCCG,0.374
17,ATATCGTG,-0.0299
18,CCGGGTTA,0.37
19,GGGACTTA,0.0397
20,TATTCGGA,0.37
21,GAAACCTC,-0.00121
22,ATCACCGG,0.382
23,ACACCGGC,0.341
24,ATGCGTAA,-0.0748
25,TCGACCCA,-0.221

row,Sequence,PBM E-score
1,GCCGGCAA,0.373
2,AGGATATC,0.155
3,CGATTTAC,0.149
4,AGGAAACA,-0.0825
5,GCGCCGAA,0.359
6,CTTCGAAA,-0.279
7,CGCCCTCA,-0.149
8,CGATCTGC,0.156
9,ACCGTCCC,0.141
10,ATAACTCG,0.205
11,CTGACTTC,-0.0182
12,TCCGGTCA,0.385
13,ATCCGAGC,0.356
14,CGGAGTTC,0.394
15,GGGTAATA,-0.00588
16,AGTCCGCA,0.293
17,CCCGGAGC,0.354
18,GCTCGGAA,0.335
19,AGAATTCT,0.108
20,CGCCTACC,-0.0452
21,GCCTGGAC,-0.0392
22,CCGACCGA,0.422
23,ATCCTCAC,-0.103
24,TATTTGGA,-0.215
25,AGCCCCGA,0.333

row,Sequence,PBM E-score
1,AGGGTCAC,-0.193
2,AATCGCCG,0.395
3,CCGGACCC,0.374
4,CCTCCGTA,0.246
5,AATTCGGC,0.131
6,GATCGGAA,0.325
7,CCATCAAA,-0.17
8,AATCGGGA,0.159
9,ATGAAGAA,-0.136
10,CCGAGCGG,0.395
11,CTACTAAC,-0.214
12,GTTGGTTA,-0.0552
13,AGGACACA,-0.0409
14,CTCCGTAC,0.196
15,CGATATAA,0.308
16,ATGTTTCA,-0.21
17,ACCCGGCG,0.283
18,ATCACCTG,-0.158
19,CTTCCCAA,-0.197
20,ATGACCGC,0.197
21,AGCGCAGG,0.00092
22,AGTAGCCC,0.0495
23,CTAGATGC,-0.224
24,CATTGAAA,-0.0176
25,AGTACCCG,0.1

row,Sequence,PBM E-score
1,AACGGTCA,0.246
2,CCCCCGAA,0.312
3,CCCCGGGA,0.348
4,AGCCCGCC,0.184
5,CTATCGAG,-0.0625
6,GAGGCGGC,0.0321
7,GAGAATGC,0.0329
8,AAAGCCGT,0.322
9,CCCGGGGA,0.359
10,CTCGGATA,0.371
11,AGGGTTAA,-0.259
12,CGCCGCCG,0.276
13,ATGAGTCC,0.0718
14,AGAGCGGA,0.13
15,AGCTCCGA,0.411
16,AGGAGTAG,-0.195
17,CTTGCACA,-0.136
18,AACGGGTG,0.29
19,GTAGGGAC,-0.0187
20,CCCGGAAA,0.411
21,AATACCAT,-0.0062
22,TCGGAGAA,0.405
23,AGGCGGCC,0.0302
24,ACAGCACT,-0.0793
25,CCCCGGGG,0.388

row,Sequence,PBM E-score
1,ACCGACCG,0.314
2,ACGGACCG,0.328
3,GGGAGCAA,0.0117
4,TAGCTTGA,-0.226
5,GATCGGAC,0.413
6,AGATCCGC,0.263
7,AGCACGAC,-0.133
8,GGAAACCA,-0.0131
9,GCTTTCCA,-0.11
10,CCGCCTTA,-0.0179
11,AATTCCAT,0.0073
12,AATCCAGT,0.219
13,GTTCGGTA,0.249
14,CCGCGGAA,0.317
15,CTAACTGC,-0.0433
16,CATGCCGG,0.298
17,CTCAGCTA,-0.214
18,AGAGGAAT,-0.205
19,GACAGCAA,-0.221
20,CCGGCAAA,0.387
21,ACCGGAGA,0.43
22,GAATCCGA,0.307
23,GTCTTACA,-0.195
24,TCCGAGGA,0.384
25,AACCCCGC,0.371

row,Sequence,PBM E-score
1,CGGGGATA,0.475
2,CCCGTCTA,-0.0612
3,AAATGCTC,0.0505
4,AAGCCGGA,0.413
5,AACCCGAT,0.375
6,ATCCTCTC,-0.186
7,GATCCGGA,0.395
8,CAATCGGA,0.394
9,CGCGAGGA,0.0251
10,AACTCCAA,-0.0924
11,CGATTCAA,-0.0364
12,CCCGAGGA,0.192
13,GGATCGAA,0.168
14,AGGAACTA,-0.0416
15,CCTTATCG,0.241
16,CGTTCGGA,0.412
17,AGGATTTA,0.227
18,CTATCGAA,-0.177
19,ATGGCCGG,0.315
20,CGGGACGA,0.0655
21,ACCGATCT,0.274
22,AAGGGTCA,-0.124
23,ACGCCCAA,-0.133
24,CATCGGCG,0.264
25,AGGCCGTA,0.0497

row,Sequence,PBM E-score
1,ATTTGGTC,0.141
2,GCACCGGA,0.353
3,GAGGAACC,-0.0105
4,GGGGTATA,0.103
5,TAAAGCAA,-0.0198
6,GAGGGGTA,0.0493
7,TGGAGAAA,-0.0481
8,CATCTCCC,0.104
9,AGGAATTA,0.17
10,GTCGATAA,-0.0382
11,GTCATGAC,-0.111
12,GGCATCGA,-0.206
13,AATCCGCT,0.243
14,GGATATAC,0.319
15,AGGACCGA,0.311
16,CCCGGCAA,0.401
17,GCTCGAGC,0.0114
18,AACTGCCA,-0.186
19,CCCAGAGA,-0.226
20,ACTAGTAC,-0.173
21,TCGGACGA,0.414
22,CCGATATA,0.44
23,TCCCCGCA,0.303
24,ATATCCCG,0.286
25,CGGATATC,0.39

row,Sequence,PBM E-score
1,CCGAAAGC,0.369
2,AACTGTCA,-0.212
3,CGGTTTAA,0.168
4,AGTTCCTG,-0.178
5,GCTTCGGA,0.327
6,ACCGGACG,0.421
7,CGAGCGGC,0.238
8,ACTTATCG,0.415
9,GCGGCTCA,0.073
10,ATAGCCGG,0.397
11,AACCCCCA,-0.217
12,AGATTCGA,-0.117
13,ATGGTCAA,-0.23
14,ATTTCCCA,-0.131
15,ACCCGGGT,0.393
16,ATATGGAC,-0.0394
17,GAACCGTA,0.0759
18,TAACCGGA,0.417
19,CGCCGTCC,0.0969
20,GGAAATAA,0.413
21,GGCGGTAC,0.0136
22,CGGCCTGA,0.183
23,TACGGAAA,0.316
24,AGGTTTTA,0.0786
25,ATTCTCCA,-0.157

row,Sequence,PBM E-score
1,CCCGGGCA,0.376
2,CTCGGAAC,0.31
3,ACTTGGTG,-0.25
4,CGGAGTAC,0.254
5,CCGATACC,0.377
6,CAGGTGTA,-0.199
7,AGCCTCCA,-0.219
8,CACCGGTC,0.227
9,CATCCGGG,0.278
10,CGGCTTTC,0.259
11,GTACTTCA,0.032
12,GGGTTACA,0.0182
13,CTTCGGCC,0.309
14,CGGGTTTC,0.331
15,CGCTCGTA,0.0559
16,AACGGCCA,0.183
17,TCGACCAA,-0.331
18,AGCCGGGA,0.231
19,AGATATCC,0.192
20,CGGAGCGA,0.331
21,CCTCGGCA,0.294
22,GGGATAGA,-0.0284
23,GTCACCCA,-0.158
24,ATCGGAGC,0.396
25,CGCGTGGA,-0.079

row,Sequence,PBM E-score
1,CCTCGGAG,0.394
2,ATAAGAAG,0.0696
3,AACGGACC,0.327
4,ACCCGATG,0.3
5,CTTTCTTA,-0.125
6,GAATCGGA,0.366
7,GGCATAAA,0.102
8,ATCGGAAC,0.318
9,CGGCCGAG,0.449
10,TATCCGAA,0.364
11,ACGGCCCG,0.249
12,AGCGGACA,0.326
13,GGCAAATA,0.2
14,AGGGGTTA,-0.0702
15,CCCGGTAC,0.296
16,TCCGTTAA,0.408
17,ACCCCGAC,0.308
18,CCTGCCGA,0.156
19,CGCCCGAC,0.366
20,CGAAAGTA,0.0968
21,CACCGGCC,0.313
22,ATACGGTG,0.0257
23,TAGGACCA,-0.0211
24,TCCTGCCA,-0.12
25,CATTTCCC,0.162

row,Sequence,PBM E-score
1,AACTCGCG,0.0253
2,TGGAGCAA,-0.195
3,GAAAGGGA,-0.0702
4,AGCTCCCG,0.0669
5,CGGGCCTC,0.192
6,AATATCCG,0.414
7,ACGATAGA,-0.099
8,CCGGGTTC,0.296
9,AAGGATGG,-0.188
10,ATCCCGGC,0.339
11,CGGACAAG,0.357
12,GCCAGGAA,-0.262
13,AGGACGAC,-0.143
14,CACCGAGA,0.259
15,CGTGATAA,-0.0733
16,ATCACGGC,0.134
17,CTATTTCC,0.397
18,TTCGCGAA,0.138
19,GCTATAGC,0.0502
20,ATAACGGA,0.414
21,ACAATAGG,-0.0571
22,ACCCGAAA,0.31
23,CGGTCCGA,0.435
24,TCTCAAGA,-0.0524
25,AATCCCTG,-0.18

row,Sequence,PBM E-score
1,ACGGTATC,0.113
2,ACCTGCTG,-0.058
3,TACCCGGA,0.38
4,GCCGGCCA,0.284
5,ACGATATA,-0.0495
6,AGAGATAA,0.00783
7,ATTCCGCA,0.196
8,AGTCGTAA,0.00615
9,CGAAATAA,0.182
10,AAATTCCA,0.0643
11,ATTCGGCC,0.375
12,GAGAGATC,-0.0834
13,CGGGCATA,0.386
14,AGCGCCGA,0.372
15,TCCGGAAA,0.445
16,CCCTCCGG,0.331
17,CGATATCG,0.388
18,AATACCGG,0.451
19,CGTTTGTA,-0.122
20,GTCGCCGA,0.246
21,ATTATCGA,-0.0673
22,GACCGGGA,0.329
23,CTGGTCAC,-0.325
24,CTCGGGAC,0.263
25,CTCGGACC,0.375

row,Sequence,PBM E-score
1,CGGATCCG,0.401
2,CACGGACG,0.331
3,GGTAGGAC,0.0611
4,GACCGGGC,0.331
5,ACTACGCC,-0.098
6,AGACCGAG,0.373
7,AGGAATGC,-0.253
8,ACTCCCGG,0.378
9,GGGAGTAA,0.147
10,CGCCGCGA,0.213
11,AAACCAAG,-0.0855
12,CCCGGCCG,0.405
13,CACGGAGA,0.365
14,CCATTCAA,-0.16
15,GACCGACA,0.359
16,GGGGCGCA,-0.255
17,ACAATCAT,-0.0714
18,CTCAGTTC,-0.241
19,CCGCCCGG,0.411
20,AGGGATAC,-0.181
21,AATCCGGA,0.433
22,CCGAAAAC,0.379
23,CACGGATA,0.298
24,TGCGAGAA,-0.143
25,CCGAAACA,0.288

row,Sequence,PBM E-score
1,CGGCGTTC,0.235
2,GGCGATAC,0.265
3,CACCATCG,-0.192
4,GCCGTCCA,0.0557
5,GCGAAAGC,0.0298
6,CCCGGGTA,0.315
7,GTAACGCA,0.0607
8,AATTGCAG,-0.0487
9,AGGGCATA,-0.102
10,CACCACGC,-0.201
11,CAGTTTGG,-0.204
12,CTGTCCGA,0.317
13,AGGCGGTA,-0.131
14,CTCGGCCC,0.336
15,GATCCGCC,0.29
16,CCCTACTC,-0.0316
17,CTCACGGA,0.221
18,CCTGAGCA,-0.151
19,AACGGAGC,0.241
20,CAACTGGG,-0.122
21,AATTCCGA,0.43
22,GGCCGGCC,0.367
23,GTTCCTGA,-0.242
